Experiment [1] can be described thus: antimalarial activity against Dd2 strain (AID 2302;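 active = growth inhibition above 50% at the single 2 µM test dose, taken to imply half-maximal potency below 2 µM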;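 note: 0% = DMSO untreated growth and 100% = chloroquine plus artemisinin killed control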). The note with it: P. falciparum Dd2 in RBCs, LDH growth readout, 72 h; at 2 µM; hits give high values.
The nature of experiment [2]: HepG2 cytotoxicity, primary screen, cytotoxicity control for P. falciparum antimalarial project, cell-based, ATP luminescence (AID 2303;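 active = inhibition above 50%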;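 note: 0% = DMSO wells and 100% = digitonin-killed cells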). The settings on record: HepG2 viability, 24-48 h, at 10 µM, hits give high values.
The target in experiment [3] is L-lactate dehydrogenase (Plasmodium falciparum (isolate CDC / Honduras)) (UniProt Q27743). Put plainly: PfLDH activity inhibition – cell lysate, 3D7 strain, counter-screen for P. falciparum growth inhibition project (AID 2304).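 Note: 0% = vehicle and 100% = reference inhibitor.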 The note with it: P. falciparum 3D7 crude extract, LDH APAD/NBT absorbance; at 2 µM; hits give high values. (A counterscreen serves to expose hits that act by an unwanted route or on another target.)

Experiment [4] in a line: inhibition of 3D7 malaria parasite growth – strain 3D7 (AID 2306).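 Note: 0% = DMSO wells and 100% = chloroquine plus artemisinin control wells.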 The settings on record: P. falciparum 3D7 erythrocytic growth, LDH absorbance, 72 h; at 2 µM; hits give high values.
In experiment [5] the target is Calcium-dependent protein kinase 1 (Plasmodium falciparum (isolate 3D7)) (UniProt P62344). Put plainly: PfCDPK1 kinase inhibitors, biochemical, TCAMS library (AID 1159585; cut-off not given, nearly all actives have IC50 up to about 0.98 µM;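 note: inhibitors leave more ATP so luminescence rises with inhibition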). The note with it: recombinant PfCDPK1, Kinase-Glo ATP depletion luminescence. For orientation: Kinase-Glo measures the ATP left after a reaction by luminescence.
In experiment [6] the target is Plasmodium falciparum protein kinase 6 (PK6, PF3D7_1337100) (UniProt Q8IDW1). Put plainly: PfPK6 kinase inhibitors, biochemical, TCAMS library (AID 1159586). The note with it: recombinant PfPK6, Kinase-Glo ATP depletion luminescence.
The target of experiment [7] is Protein kinase 7 (PK7), Plasmodium falciparum 3D7 (PF3D7_0213400) (UniProt Q7YTF7). Put plainly: inhibition of Plasmodium PK7 catalytic activity – biochemical, TCAMS antimalarial set, Kinase-Glo luminescence (AID 1159587). The settings on record: recombinant PfPK7, Kinase-Glo ATP depletion luminescence.
Experiment [8] addresses Calcium-dependent protein kinase 4 (Plasmodium falciparum (isolate 3D7)) (UniProt Q8IBS5). Put plainly: PfCDPK4 kinase inhibitors, biochemical, TCAMS library (AID 1159588; cut-off not given, nearly all actives have IC50 up to about 0.91 µM). The note with it: recombinant PfCDPK4, Kinase-Glo ATP depletion luminescence.

Values without a mark were called inactive. For part of these data: Entries with a potency or affinity are not part of this list. The source made the active and inactive calls. Unless noted, the rule behind the calls is not given here.

Chain of L-lactate dehydrogenase (Plasmodium falciparum (isolate CDC / Honduras)) (Q27743 whole entry, looked up): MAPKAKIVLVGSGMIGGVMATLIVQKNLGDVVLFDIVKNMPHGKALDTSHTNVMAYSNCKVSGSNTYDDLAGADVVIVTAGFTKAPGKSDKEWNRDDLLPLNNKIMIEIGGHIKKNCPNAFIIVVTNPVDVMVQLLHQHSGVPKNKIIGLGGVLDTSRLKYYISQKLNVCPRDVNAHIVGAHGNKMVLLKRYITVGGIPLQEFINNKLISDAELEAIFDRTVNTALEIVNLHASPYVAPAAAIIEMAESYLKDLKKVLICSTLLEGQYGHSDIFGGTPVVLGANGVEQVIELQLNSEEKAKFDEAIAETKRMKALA
Chain of Protein kinase 7 (PK7), Plasmodium falciparum 3D7 (PF3D7_0213400) (Q7YTF7 1-343): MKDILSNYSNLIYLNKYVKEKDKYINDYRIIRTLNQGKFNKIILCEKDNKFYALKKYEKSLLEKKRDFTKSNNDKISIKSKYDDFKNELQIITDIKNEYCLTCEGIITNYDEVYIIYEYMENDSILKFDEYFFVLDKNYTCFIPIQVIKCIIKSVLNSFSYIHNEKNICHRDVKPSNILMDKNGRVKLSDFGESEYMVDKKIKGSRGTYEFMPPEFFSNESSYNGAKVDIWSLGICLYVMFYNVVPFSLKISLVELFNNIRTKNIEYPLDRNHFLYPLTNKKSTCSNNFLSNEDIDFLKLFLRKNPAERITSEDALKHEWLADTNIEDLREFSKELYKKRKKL
Chain of Calcium-dependent protein kinase 1 (Plasmodium falciparum (isolate 3D7)) (P62344 whole entry, looked up): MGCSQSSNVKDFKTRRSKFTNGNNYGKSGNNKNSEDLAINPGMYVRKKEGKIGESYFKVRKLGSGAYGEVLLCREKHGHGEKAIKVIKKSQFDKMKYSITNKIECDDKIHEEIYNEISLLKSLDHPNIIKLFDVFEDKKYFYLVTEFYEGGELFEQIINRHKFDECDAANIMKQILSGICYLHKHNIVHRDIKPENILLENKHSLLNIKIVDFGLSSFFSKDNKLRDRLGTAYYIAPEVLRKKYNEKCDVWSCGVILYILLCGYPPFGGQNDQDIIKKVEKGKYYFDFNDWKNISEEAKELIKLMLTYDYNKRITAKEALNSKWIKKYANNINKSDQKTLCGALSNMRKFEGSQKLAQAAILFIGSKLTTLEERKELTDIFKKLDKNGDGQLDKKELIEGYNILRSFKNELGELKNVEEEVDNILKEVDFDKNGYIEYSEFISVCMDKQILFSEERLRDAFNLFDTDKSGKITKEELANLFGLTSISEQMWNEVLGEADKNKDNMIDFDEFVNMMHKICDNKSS
Chain of Calcium-dependent protein kinase 4 (Plasmodium falciparum (isolate 3D7)) (Q8IBS5 whole entry, looked up): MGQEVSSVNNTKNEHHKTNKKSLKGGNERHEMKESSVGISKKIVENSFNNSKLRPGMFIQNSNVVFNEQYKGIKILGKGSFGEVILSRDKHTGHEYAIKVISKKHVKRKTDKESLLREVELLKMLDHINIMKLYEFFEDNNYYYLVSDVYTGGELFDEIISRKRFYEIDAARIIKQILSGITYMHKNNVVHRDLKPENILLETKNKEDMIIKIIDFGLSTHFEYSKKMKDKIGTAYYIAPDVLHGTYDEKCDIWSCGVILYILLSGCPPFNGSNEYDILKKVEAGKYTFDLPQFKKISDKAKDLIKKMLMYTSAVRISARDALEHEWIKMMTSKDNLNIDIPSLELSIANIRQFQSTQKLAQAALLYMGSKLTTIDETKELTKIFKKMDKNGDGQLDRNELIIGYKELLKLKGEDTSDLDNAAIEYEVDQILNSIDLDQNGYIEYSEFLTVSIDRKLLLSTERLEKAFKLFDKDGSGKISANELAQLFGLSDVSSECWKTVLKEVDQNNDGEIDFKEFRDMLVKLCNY
Chain of Plasmodium falciparum protein kinase 6 (PK6, PF3D7_1337100) (Q8IDW1 1-305): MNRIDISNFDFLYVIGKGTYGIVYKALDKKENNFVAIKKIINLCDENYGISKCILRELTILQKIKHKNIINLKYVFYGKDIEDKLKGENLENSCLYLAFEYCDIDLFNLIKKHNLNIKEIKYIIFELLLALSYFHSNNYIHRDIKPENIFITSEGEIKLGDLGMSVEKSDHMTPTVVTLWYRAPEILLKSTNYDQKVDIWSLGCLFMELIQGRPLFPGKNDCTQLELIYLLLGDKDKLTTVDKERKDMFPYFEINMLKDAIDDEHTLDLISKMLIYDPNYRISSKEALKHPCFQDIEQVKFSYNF

Regarding `CCCNCc1ccc(-c2ccc(CN(Cc3cnc(C)cn3)C(=O)CC#N)cc2)nc1`, the values for the growth inhibition in experiment [1] and in experiment [4] were -3% and 92% (active), respectively. The inhibition in experiment [2] is 4%; in experiment [3], 5%. The outcome in experiment [5], in experiment [6], in experiment [7] and in experiment [8] was inactive.
On to `COc1ccc(C2SCC(=O)N2CCc2ccc(OC)c(OC)c2)cc1` (configuration not stated), for which the growth inhibition is 2% in experiment [1] and 96% (active) in experiment [4]. Moreover, the inhibition is 19% in experiment [2] and 1% in experiment [3]. Also, the result in experiment [5], in experiment [6], in experiment [7] and in experiment [8] was inactive.
In the case of `Cc1cccc(C(=O)N2CCN(Cc3cccc(NC(=O)c4ccco4)c3)CC2)c1`, the growth inhibition in experiment [1] is 79% (active); in experiment [4] it was 94% (active). The inhibition in experiment [2] was 7%; in experiment [3], 1%. The outcome in experiment [5], in experiment [6], in experiment [7] and in experiment [8] was inactive.
Consider `Cc1noc(C)c1-c1ccc2c(Nc3ccccc3C(C)(C)C)c(C(=O)NCc3ccc(C(F)(F)F)cc3)cnc2c1`, for which the growth inhibition is 50% (active) in experiment [1] and 99% (active) in experiment [4]. Moreover, the inhibition was 30% in experiment [2] and 0% in experiment [3]. Also, the outcome in experiment [5], in experiment [6], in experiment [7] and in experiment [8] was inactive.
For the compound `CN1CCN(c2ccnc3ccc(NC(=O)Nc4cccc5c(Br)cccc45)cc23)CC1`, the growth inhibition in experiment [1] is 96% (active); in experiment [4], 100% (active). The inhibition in experiment [2] was 7%; in experiment [3] it was 6%. Moreover, the result in experiment [5], in experiment [6], in experiment [7] and in experiment [8] was inactive.
For the compound `O=C(Nc1ccncc1)c1cc(C(=O)Nc2ccncc2)cc([N+](=O)[O-])c1`, the growth inhibition in experiment [1] was 50% (active); in experiment [4] it was 100% (active). The values for the inhibition in experiment [2] and in experiment [3] were 1% and -3%, respectively. Also, the result in experiment [5], in experiment [6], in experiment [7] and in experiment [8] was inactive.
For the compound `CN(C)CCOc1ccc(N2CCN(CCCCNC(=O)c3ccc(/C=C/c4cc(Cl)cc(Cl)c4)cc3)CC2)cc1`, the growth inhibition is 84% (active) in experiment [1] and 98% (active) in experiment [4]. In addition, the inhibition in experiment [2] was 97% (active); in experiment [3] it was 1%. The outcome in experiment [5], in experiment [6], in experiment [7] and in experiment [8] was inactive.
As for `O=C(Nc1ccc(OC2CCN(Cc3ccc(F)cc3)CC2)c(Cl)c1)c1ccc(F)cc1`, the growth inhibition was 95% (active) in experiment [1] and 97% (active) in experiment [4]. Moreover, the values for the inhibition in experiment [2] and in experiment [3] were 37% and -1%, respectively. Moreover, the outcome in experiment [5], in experiment [6], in experiment [7] and in experiment [8] was inactive.
With `Cc1cc(NN=Cc2cccc(F)c2)c2cccc(C)c2n1`, the growth inhibition was 53% (active) in experiment [1] and 100% (active) in experiment [4]. Moreover, the inhibition in experiment [2] was 14%; in experiment [3], 5%. Besides, the outcome in experiment [5], in experiment [6], in experiment [7] and in experiment [8] was inactive.
As to `CCNc1cc(C)nc(Nc2ccc(NC(=O)c3ccc(OC)c(OC)c3)cc2)n1`, the growth inhibition in experiment [1] is 65% (active); in experiment [4], 101% (active). Moreover, the inhibition in experiment [2] is 19%; in experiment [3], 0%. Moreover, the result in experiment [5], in experiment [6], in experiment [7] and in experiment [8] was inactive.
For `O=C(NCc1ccccc1)c1nn(CCCN2CCC(N3CCCC3)CC2)cc1-c1ccc(Cl)c(Cl)c1`, the values for the growth inhibition in experiment [1] and in experiment [4] were 89% (active) and 103% (active), respectively. The inhibition in experiment [2] was 29%; in experiment [3], 0%. The outcome in experiment [5], in experiment [6], in experiment [7] and in experiment [8] was inactive.
On to `O=C(NCCCCN1CCC(c2ccc3c(c2OC(=O)c2ccc(NC(=O)c4ccc(Cl)cc4)cc2)CCCC3)CC1)c1ccc(NC(=O)c2ccc(Cl)cc2)cc1`, for which the growth inhibition in experiment [1] is 99% (active); in experiment [4] it was 101% (active). Moreover, the inhibition in experiment [2] is 62% (active); in experiment [3] it was -2%. For the same compound, the result in experiment [5], in experiment [6], in experiment [7] and in experiment [8] was inactive.
As to `COc1ccc(CNC(=O)c2cnc3c(O)cccc3c2Nc2cccc(NC(=O)c3ccc(F)cc3)c2)cc1`, the growth inhibition in experiment [1] is 65% (active); in experiment [4], 91% (active). For the same compound, the inhibition in experiment [2] is 50% (active); in experiment [3], 2%. For the same compound, the outcome in experiment [5], in experiment [6], in experiment [7] and in experiment [8] was inactive.
`Cc1cccc(CCCNC(=O)CN(c2cccc(C(F)(F)F)c2)S(=O)(=O)c2ccc(C(F)(F)F)cc2)c1`: the growth inhibition in experiment [1] is 94% (active); in experiment [4], 96% (active). Moreover, the inhibition in experiment [2] was 9%; in experiment [3], 5%. Moreover, the result in experiment [5], in experiment [6], in experiment [7] and in experiment [8] was inactive.
As for `CCN(CC)CC(O)Cc1c2ccc([N+](=O)[O-])cc2nc2cc(OC)c(OC)cc12` (configuration not stated), the growth inhibition in experiment [1] is 37%; in experiment [4], 100% (active). Further, the figures for the inhibition in experiment [2] and in experiment [3] were 41% and -6%, respectively. Moreover, the result in experiment [5], in experiment [6], in experiment [7] and in experiment [8] was inactive.
For `Cc1cc(C(=O)Nc2ccc3c(c2)CCN3C2CCN(Cc3cc(F)cc(F)c3F)C2)no1` (configuration not stated), the growth inhibition was 96% (active) in experiment [1] and 95% (active) in experiment [4]. Also, the inhibition in experiment [2] is -5%; in experiment [3], 0%. The result in experiment [5], in experiment [6], in experiment [7] and in experiment [8] was inactive.
With `CN(Cc1ccc(-c2ccc(C(F)(F)F)cc2)cc1)C(=O)Cn1c(CCc2cccc(F)c2F)cc(=O)c2ccc(OCCCN3CCCCC3)cc21`, the values for the growth inhibition in experiment [1] and in experiment [4] were 90% (active) and 103% (active), respectively. For the same compound, the inhibition in experiment [2] is 79% (active); in experiment [3] it was 5%. Besides, the outcome in experiment [5], in experiment [6], in experiment [7] and in experiment [8] was inactive.
On to `CC(=O)c1cccc2[nH]c(C(=O)NC3CCC(CCN4CCc5ccc(C#N)cc5C4)CC3)cc12` (configuration not stated), for which the results for the growth inhibition in experiment [1] and in experiment [4] were 0% and 96% (active), respectively. In addition, the inhibition in experiment [2] is 12%; in experiment [3], 1%. Moreover, the result in experiment [5], in experiment [6], in experiment [7] and in experiment [8] was inactive.
For `COc1cc2c(OC)cccc2cc1CNCCCCCCNCc1cc2cccc(OC)c2cc1OC`, the growth inhibition was 7% in experiment [1] and 95% (active) in experiment [4]. The inhibition in experiment [2] was 59% (active); in experiment [3], 1%. The result in experiment [5], in experiment [6], in experiment [7] and in experiment [8] was inactive.
On to `CC(C)[C@H](NC(=O)c1c(F)cccc1F)C(=O)Nc1ccc(Cc2nc3ccccc3s2)cc1`, for which the results for the growth inhibition in experiment [1] and in experiment [4] were 72% (active) and 82% (active), respectively. Besides, the figures for the inhibition in experiment [2] and in experiment [3] were 3% and 0%, respectively. The result in experiment [5], in experiment [6], in experiment [7] and in experiment [8] was inactive.
Turning to `COc1cc(-c2cc(-c3ccc(OCCN(C)C)cc3)[nH]c2-c2ccncc2)ccc1Cl`, the growth inhibition in experiment [1] is 100% (active); in experiment [4], 101% (active). In addition, the inhibition in experiment [2] was 28%; in experiment [3], -2%. Besides, the outcome in experiment [5], in experiment [6], in experiment [7] and in experiment [8] was inactive.
Take `CCCCCCOc1ccc(C(=O)N[C@H]2CCN(CCCCCNC(=O)/C=C/c3ccc(Cl)c(Cl)c3)C2)cc1`: the growth inhibition was 25% in experiment [1] and 99% (active) in experiment [4]. Also, the inhibition was 10% in experiment [2] and -5% in experiment [3]. Moreover, the result in experiment [5], in experiment [6], in experiment [7] and in experiment [8] was inactive.
Regarding `CCCc1cc(OC)c(CC2c3cccc(O)c3CCN2C)cc1OC` (configuration not stated), the growth inhibition in experiment [1] is 99% (active); in experiment [4], 100% (active). The figures for the inhibition in experiment [2] and in experiment [3] were 3% and 0%, respectively. The result in experiment [5], in experiment [6], in experiment [7] and in experiment [8] was inactive.
For `CN(C)Cc1ccc(-c2ccc(NC(=O)c3ccc4c(=O)n(Cc5ccoc5)cnc4c3)cc2)cc1`, the growth inhibition in experiment [1] is 16%; in experiment [4] it was 80% (active). Also, the inhibition is 32% in experiment [2] and 3% in experiment [3]. Moreover, the result in experiment [5], in experiment [6], in experiment [7] and in experiment [8] was inactive.

The inhibition is the relative decrease from the control value, in per cent.

For the origin of these results see PubChem BioAssay.
